# A selection follows.
# aSyn 5UTR act: Activators via SNCA 5'UTR binding, MLPCN | alpha-synuclein 5'UTR reporter, activators screen | activity score, % (tested at 7.5 µM), hits read low | 300,000 compounds, 7.1% hits | AID 1814, 2009; in the data active means activity score below about -60%
# Hits are given with their value; n = inactive.
SMILES,aSyn 5UTR act
CC(C)CSC1=NSC2=NC(=O)/C(=C\c3cccs3)C(=N)N12,-68.9
COc1ccccc1C(=O)NNC(=O)c1ccccc1,-74.0
Brc1ccc(-c2csc(N3CCOCC3)n2)cc1,-132
CC(C)(C)SCCNC(=O)c1ccc(CN2CCc3ccccc3C2)cc1,-63
Nc1n[nH]c2ccccc12,-61.6
CC(=O)Oc1ccc(/C=C2/Oc3ccccc3C2=O)cc1,-75
O=C(Nc1cc(-c2ccccc2)[nH]n1)c1ccc(Cl)cc1,-124
C#CCNC(=O)/C=C/c1ccc(OC)cc1,-75
COc1ccccc1OCCCC(=O)Nc1nccs1,-97
COc1ccc2oc(-c3ccc(C)c(NC(=O)c4ccc(N5CCOCC5)c([N+](=O)[O-])c4)c3)nc2c1,-94.7
COc1ccc2nc(NC(=O)CSc3nc4ccccc4o3)sc2c1,-153
N#Cc1cc2c(nc1SCC(=O)Nc1sc3c(c1C#N)CCC3)CCCCCC2,-93
COc1ccccc1N=Cc1c(C)c(C#N)c2[nH]c3ccccc3n2c1=O,-90
COc1ccc2nc(NC(=O)CSCC(=O)Nc3cc(C)on3)sc2c1,-101
Cc1cc(Cl)c2oc(C(=O)N(C)C3CCOC3)c(C)c2c1 (stereo not drawn),-107.6
CCc1ccc(Nc2nnc(SCC(=O)Nc3sccc3C(N)=O)s2)cc1,-86
Cc1ccc(NC(=O)c2onc(C)c2Cl)cc1,-150.6
O=C(Nc1ccccc1Cl)c1ccc2nc(N3CCOCC3)sc2c1,-99
CCOC(=O)Cc1csc(NC(=O)/C=C/c2ccc(Cl)cc2)n1,-64
Clc1ccc(-c2csc(N3CCOCC3)n2)cc1,-140
O=C(CCS(=O)(=O)c1cccs1)N1CCCC1,-124.5
O=C(NCc1cccs1)Nc1ccc2c(c1)OCO2,-145.0
c1ccc2c3c([nH]c2c1)-c1[nH]ncc1CC3,-116.8
COc1cccc2cc(C(=O)OC3CCN(C)CC3)c(=O)oc12,-87.8
CC(C)CCNc1nc(N)c([N+](=O)[O-])c(NCC2CCCO2)n1 (stereo not drawn),n
O=C1OC(c2ccc(Br)cc2)=N/C1=C\N1CCCCC1,-95
N/C(=N\OC(=O)c1ccc([N+](=O)[O-])cc1Cl)c1ccccn1,n
CC(=O)c1c(C)[nH]c(C(=O)CSc2nnc3ccccn23)c1C,-85

# Screening data (PubChem BioAssay)
